Tau ThT inhib – inhibitors of human tau fibril formation, thioflavin T binding; P10636; recombinant tau K18 P301L, heparin-induced fibrillization, ThT fluorescence; Potency, µM (series often up to 57.4 µM), hits mostly inhibitors; 270,000 tested, 2.1% active; also: nearly all actives have a fitted effect of over 55% in size
Target sequence (P10636 561-689 P618L limits assumed): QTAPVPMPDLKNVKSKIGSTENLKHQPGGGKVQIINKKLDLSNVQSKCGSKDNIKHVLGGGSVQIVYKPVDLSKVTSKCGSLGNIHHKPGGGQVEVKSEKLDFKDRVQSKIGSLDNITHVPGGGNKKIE
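Fibril formation assay: tau K18 P301L at 15 uM with trace Alexa 594 label, heparin inducer 20 uM, pH 7 sodium acetate buffer, 37 C for 6 hr; endpoint ThT signal.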
TRb SRC2 PPI – TRbeta-SRC2 interaction inhibition; 280,000 tested, 0.065% active; AID 1469; Potency, µM (titrated, usually from 106 µM), usual class: inhibitors; TRbeta-SRC2 peptide binding, fluorescence polarization; receptor liganded with 1 µM T3; also: nearly all actives have a fitted effect of over 50% in size
Target sequence (P10828 whole entry, looked up): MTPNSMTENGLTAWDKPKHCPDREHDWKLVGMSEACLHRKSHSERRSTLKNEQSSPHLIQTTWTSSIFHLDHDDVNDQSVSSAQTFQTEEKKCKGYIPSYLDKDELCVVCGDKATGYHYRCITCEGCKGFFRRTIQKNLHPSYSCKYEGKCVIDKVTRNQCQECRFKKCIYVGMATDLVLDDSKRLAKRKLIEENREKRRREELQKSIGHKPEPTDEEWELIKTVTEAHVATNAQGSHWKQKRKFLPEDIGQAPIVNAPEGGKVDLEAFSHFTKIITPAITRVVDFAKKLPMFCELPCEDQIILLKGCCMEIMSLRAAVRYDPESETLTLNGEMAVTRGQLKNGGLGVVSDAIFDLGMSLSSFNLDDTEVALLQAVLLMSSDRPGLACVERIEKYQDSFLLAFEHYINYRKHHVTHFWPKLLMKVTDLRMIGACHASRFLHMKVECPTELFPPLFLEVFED
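Read-out is fluorescence polarization (555 nm excitation, 632 nm emission) of a Texas Red SRC2 coactivator peptide; loss of signal reflects blocked binding to human TRb ligand-binding domain in the presence of 1 uM T3.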
TR SRC2 fluor cs – alters Texas Red total fluorescence, flagging assay interference | TRb/SRC2 Texas Red total fluorescence interference | Potency, µM (series often up to 106 µM) | 280,000 tested, 0.29% active | AID 1479; active = well fitted curve in either direction with a large enough effect; inconclusive = small, poorly fitted or top-dose-only effect
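Human TRβ ligand-binding domain (0.6 uM) and Texas Red SRC2 peptide (20 nM) in Tris buffer with 1 uM T3 and 5% DMSO were incubated with pinned compound for 5 hr at ambient temperature. Total fluorescence was computed as S + 2P (555/632 nm).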
Tau fibril FP – blocks human tau fibril formation measured by polarization | P10636 | K18 P301L tau heparin fibrillization, Alexa594 FP, 6 h | Potency, µM (titrated, usually from 57.7 µM), usual class: inhibitors | 280,000 tested, 0.39% active; also: nearly all actives have a fitted effect of over 55% in size
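Quantitative HTS format: compounds meet 15 uM recombinant K18 P301L tau and Alexa 594-tau tracer in 100 mM sodium acetate pH 7; 20 uM heparin triggers fibrillization at 37 C over 6 hr; FP gives the signal.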
Tau fluor cs – counter-screen for tau fibril formation inhibitors | tau K18 P301L (four-repeat tau fragment) Alexa594 fluorescence, heparin fibrillization | Potency, µM (doses to about 57.7 µM) | 280,000 tested, 0.93% active; also: nearly all actives have a fitted effect of over 55% in size
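Human K18 P301L tau (15 uM unlabeled plus 0.24 uM Alexa 594-labeled, final) in 100 mM sodium acetate pH 7 was mixed with compound and 20 uM heparin and incubated 6 hr at 37 C.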
Large screens that a line does not name were inactive; [ ] = remark or other dose. In the library only some 3% were active in any assay of this set; here they are far more common. Unless noted, calls follow the shape of the dose curve; as a rule, active = well fitted curve in the direction sought with a large enough effect; inconclusive = small, poorly fitted or top-dose-only effect, or another doubt; inactive = no such curve, though single readings can be large; an effect the other way counts as inactive or inconclusive.

Cc1ccc(-c2cc(C(=O)N/N=C/c3c[nH]c4ccccc34)[nH]n2)cc1	Tau ThT inhib inconclusive, Tau fibril FP inconclusive, Tau fluor cs 16µM[quencher]
CO[C@H]1COC(=O)C/C=C\[C@H](C)[C@@H](NS(=O)(=O)c2ccc(C)cc2)COC(=O)C/C=C\[C@@H]1C	Tau ThT inhib inconclusive
COc1ccc(CC(=O)Nc2ccc(-c3nc4ccccc4s3)c(C)c2)cc1OC	Tau ThT inhib inconclusive
O=c1oc2cc(O)ccc2cc1-c1nc2c(s1)CCc1ccccc1-2	Tau fluor cs 11.2µM[quencher]
c1ccc2c(c1)ccc1c3ccccc3ccc21	none (no result: Tau ThT inhib, Tau fibril FP, Tau fluor cs)
CCOC(=O)c1c(C)[nH]c(CCC(=O)NCc2cccc(C)c2)c1C	none
O=C1C2=CC[C@H]3C(=O)N(Cc4ccc5c(c4)OCO5)C(=O)[C@@H]3[C@@H]2[C@H](O)[C@@H]2O[C@H]12	Tau ThT inhib inconclusive, Tau fibril FP inconclusive
CC(C)/C=C1\CC/C(=C\c2ccc(N(C)C)cc2)C1=O	Tau ThT inhib 2µM
CC(=O)Nc1ccc(NC(=O)C(c2ccccc2)N2Cc3ccccc3C2=O)cc1 (stereo not given)	TR SRC2 fluor cs 100µM[quencher]
CCCCN1/C(=C/c2ccc3ccccc3[n+]2CC)Sc2ccccc21	Tau ThT inhib 14.1µM
CC1CCC/C(=C\Nc2ccc(O)cc2)C1=O (stereo not given)	Tau ThT inhib 18µM, TRb SRC2 PPI 28µM, Tau fibril FP inconclusive, Tau fluor cs inconclusive
COc1ccc(OC)c(NC(=S)NCc2cccs2)c1	none
COc1cc(C(=O)O[C@@H]2CC3CC[C@]2(C)C3(C)C)ccc1O	none (no result: Tau ThT inhib, Tau fibril FP, Tau fluor cs)
O=C(Nc1nnc(S(=O)(=O)N2CCCCCC2)s1)c1ccccc1Br	Tau ThT inhib inconclusive, Tau fluor cs inconclusive
Cc1cc(NC(=O)c2sc(Nc3cccc(C(F)(F)F)c3)nc2N)no1	Tau ThT inhib 11.2µM, Tau fibril FP inconclusive, Tau fluor cs 17.8µM[quencher]
COC(=O)C1=NN(c2ccc(OC)cc2)C2C(=O)N(c3ccccc3OC)C(=O)C12 (stereo not given)	none (no result: Tau ThT inhib)
COCCN=c1scc(-c2ccc3c(c2)NC(=O)CO3)n1/N=C(\C)c1ccc(O)cc1	Tau ThT inhib 14µM, Tau fibril FP inconclusive, Tau fluor cs 14µM[quencher]
Cc1ccc(C2CC(=O)N3CN(Cc4ccco4)CSC3=C2C#N)cc1 (stereo not given)	Tau ThT inhib 25µM, Tau fibril FP inconclusive
Cc1ccccc1N=Nc1c(C)[nH]n(-c2ccccc2)c1=O	none
Cc1ccc2nc(/C(C#N)=C/c3ccc(-c4ccc(F)cc4F)o3)[nH]c2c1	none
Cc1c(NC(=O)/C(C#N)=C/c2ccc(-c3ccc(Cl)cc3)o2)c(=O)n(-c2ccccc2)n1C	Tau ThT inhib 14µM
CC(C)(C)c1ccc(OCc2ccc(C(=O)N/N=C/c3ccc([N+](=O)[O-])cc3)o2)cc1	Tau ThT inhib inconclusive, Tau fluor cs 8.91µM[quencher]
CCCCN(CC)c1nc(N)c2c(N)nc(OCC)cc2c1C#N	Tau ThT inhib inconclusive, Tau fluor cs 16µM[quencher]
O=C1CN(/N=C/c2ccc(-c3ccc([N+](=O)[O-])cc3)o2)C(=O)N1	Tau ThT inhib 10µM
COc1ccccc1/C=C/C1=NC(=C\C=C/c2ccccc2)/C(=O)O1	Tau ThT inhib 11µM
Cc1ccccc1NCC(=O)N/N=C/c1c[nH]c2ccccc12	Tau ThT inhib inconclusive, Tau fibril FP inconclusive, Tau fluor cs 16µM[quencher]
COc1cc(NS(=O)(=O)c2ccc3[nH]c4c(c3c2)CCCC4)cc(OC)c1OC	TR SRC2 fluor cs 20µM[quencher], Tau fluor cs inconclusive
COC(=O)c1ccc2c(c1O)C(=O)c1ccccc1C2=O	Tau ThT inhib 5.6µM, Tau fluor cs inconclusive
COc1ccc(Nc2nc(-c3cccs3)cs2)c(OC)c1	Tau ThT inhib 11µM, Tau fluor cs 16µM[quencher]
O=C(Nc1ccc(Cl)cc1)N[C@@H]1c2c(ccc3ccccc23)OC[C@@H]1CO	Tau fibril FP 31.6µM, Tau fluor cs inconclusive
CC(=O)C1=C(O)C(=O)N(c2ccc(S(N)(=O)=O)cc2)C1c1cccc([N+](=O)[O-])c1 (stereo not given)	none
CC1(C)CC(Nc2ccc(Nc3ccccc3)cc2)CC(C)(C)N1	Tau ThT inhib inconclusive, Tau fibril FP inconclusive, Tau fluor cs 28µM[quencher]
COc1ccc(OC)c(NC(=O)CN(C)S(=O)(=O)c2ccc3[nH]c4c(c3c2)CCCC4)c1	Tau fluor cs inconclusive
Cc1cccc2sc(NNC(=O)c3cc(=O)c4ccccc4o3)nc12	Tau ThT inhib 6.3µM, Tau fluor cs inconclusive
CCc1nn(CC(=O)NCCc2ccc(Cl)cc2)c(=O)c2cc3c(OC)cccc3n12	Tau ThT inhib inconclusive, TR SRC2 fluor cs inconclusive
N#Cc1ccccc1NC(=O)C(=O)NCC(c1cccnc1)N1CCN(c2ccccc2)CC1 (stereo not given)	Tau fluor cs inconclusive
CCCOC(=O)N1CCN(/[N+]([O-])=N/Oc2ccc([N+](=O)[O-])cc2[N+](=O)[O-])CC1	none (no result: Tau ThT inhib, Tau fibril FP, Tau fluor cs)
O=C1Nc2ccc(Br)cc2C12NNc1ccccc1O2 (stereo not given)	Tau ThT inhib 8.9µM, Tau fluor cs 7.1µM[quencher]
Oc1ccccc1C(Nc1nccs1)c1ccc2cccnc2c1O (stereo not given)	Tau ThT inhib 20µM, Tau fluor cs inconclusive
Cc1cc(Nc2ccccc2)n(-c2cccc(Cl)c2)n1	none
O=C(Nc1ccncc1)Nc1ccc(F)c(Cl)c1	Tau fibril FP inconclusive, Tau fluor cs inconclusive
O=C(Nc1nnc(S(=O)(=O)N2CCCCC2)s1)c1ccc(Cl)cc1	Tau ThT inhib 2µM, TR SRC2 fluor cs inconclusive
Cc1ccc2nc(/C(C#N)=C\c3cc(O)ccc3[N+](=O)[O-])[nH]c2c1	Tau ThT inhib 16µM
CC(C)n1c(O)c(/C=C2\C=Nc3ccccc32)sc1=Nc1ccccc1	Tau fluor cs inconclusive
Cc1ccc2nc(/C(C#N)=C\c3ccc(Oc4ccc(C(F)(F)F)cc4[N+](=O)[O-])cc3)[nH]c2c1	Tau ThT inhib inconclusive, Tau fluor cs inconclusive
C=CCNC(=O)N1CCc2nc(CCCC)c3c(c2C1)CO[C@@H](C)C3	none
Oc1ccc(/C=C/c2nc(-c3ccccc3O)n(-c3ccccc3)n2)cc1	Tau ThT inhib inconclusive, Tau fibril FP inconclusive, Tau fluor cs 32µM[quencher]
CCC(=O)N1CCc2cc(S(=O)(=O)CCC(=O)N3CCN(c4cccc(C)c4)C(C)C3)ccc21 (stereo not given)	Tau ThT inhib inconclusive
O=C(O)c1ccc2c(c1)C(=O)/C(=C/c1ccccc1)C2=O	Tau ThT inhib inconclusive
CC1=NC(=O)C(N=Nc2ccccc2C(=O)O)N1c1ccccc1 (stereo not given)	Tau ThT inhib 5µM

Source: PubChem BioAssay (National Center for Advancing Translational Sciences (NCATS))
